This assay concerns the target Voltage-dependent L-type calcium channel subunit alpha-1D (Homo sapiens) (UniProt Q01668). As to the kind of experiment: disruptors of CaV1.3 IQ/ICDI domain association – cell-based, HEK293, YFP-IQ/CFP-ICDI FRET, cherry-picks, dose response (AID 1053205).

The values below come from PubChem BioAssay AID1053205 (Broad Institute, 2014).

Results with a measured potency or affinity are listed apart. Records with an inconclusive call do not appear. Activity calls are given as the source filed them.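 The calls were made as follows: active = compounds lowering the FRET ratio whose fitted half-maximal concentration is at most twice their top tested dose; inconclusive = flat partial drop between 30 and 70 percent, or bad fit; inactive = the rest.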

Sequence of Voltage-dependent L-type calcium channel subunit alpha-1D (Homo sapiens) (Q01668 whole entry, looked up, the tested form may be a part): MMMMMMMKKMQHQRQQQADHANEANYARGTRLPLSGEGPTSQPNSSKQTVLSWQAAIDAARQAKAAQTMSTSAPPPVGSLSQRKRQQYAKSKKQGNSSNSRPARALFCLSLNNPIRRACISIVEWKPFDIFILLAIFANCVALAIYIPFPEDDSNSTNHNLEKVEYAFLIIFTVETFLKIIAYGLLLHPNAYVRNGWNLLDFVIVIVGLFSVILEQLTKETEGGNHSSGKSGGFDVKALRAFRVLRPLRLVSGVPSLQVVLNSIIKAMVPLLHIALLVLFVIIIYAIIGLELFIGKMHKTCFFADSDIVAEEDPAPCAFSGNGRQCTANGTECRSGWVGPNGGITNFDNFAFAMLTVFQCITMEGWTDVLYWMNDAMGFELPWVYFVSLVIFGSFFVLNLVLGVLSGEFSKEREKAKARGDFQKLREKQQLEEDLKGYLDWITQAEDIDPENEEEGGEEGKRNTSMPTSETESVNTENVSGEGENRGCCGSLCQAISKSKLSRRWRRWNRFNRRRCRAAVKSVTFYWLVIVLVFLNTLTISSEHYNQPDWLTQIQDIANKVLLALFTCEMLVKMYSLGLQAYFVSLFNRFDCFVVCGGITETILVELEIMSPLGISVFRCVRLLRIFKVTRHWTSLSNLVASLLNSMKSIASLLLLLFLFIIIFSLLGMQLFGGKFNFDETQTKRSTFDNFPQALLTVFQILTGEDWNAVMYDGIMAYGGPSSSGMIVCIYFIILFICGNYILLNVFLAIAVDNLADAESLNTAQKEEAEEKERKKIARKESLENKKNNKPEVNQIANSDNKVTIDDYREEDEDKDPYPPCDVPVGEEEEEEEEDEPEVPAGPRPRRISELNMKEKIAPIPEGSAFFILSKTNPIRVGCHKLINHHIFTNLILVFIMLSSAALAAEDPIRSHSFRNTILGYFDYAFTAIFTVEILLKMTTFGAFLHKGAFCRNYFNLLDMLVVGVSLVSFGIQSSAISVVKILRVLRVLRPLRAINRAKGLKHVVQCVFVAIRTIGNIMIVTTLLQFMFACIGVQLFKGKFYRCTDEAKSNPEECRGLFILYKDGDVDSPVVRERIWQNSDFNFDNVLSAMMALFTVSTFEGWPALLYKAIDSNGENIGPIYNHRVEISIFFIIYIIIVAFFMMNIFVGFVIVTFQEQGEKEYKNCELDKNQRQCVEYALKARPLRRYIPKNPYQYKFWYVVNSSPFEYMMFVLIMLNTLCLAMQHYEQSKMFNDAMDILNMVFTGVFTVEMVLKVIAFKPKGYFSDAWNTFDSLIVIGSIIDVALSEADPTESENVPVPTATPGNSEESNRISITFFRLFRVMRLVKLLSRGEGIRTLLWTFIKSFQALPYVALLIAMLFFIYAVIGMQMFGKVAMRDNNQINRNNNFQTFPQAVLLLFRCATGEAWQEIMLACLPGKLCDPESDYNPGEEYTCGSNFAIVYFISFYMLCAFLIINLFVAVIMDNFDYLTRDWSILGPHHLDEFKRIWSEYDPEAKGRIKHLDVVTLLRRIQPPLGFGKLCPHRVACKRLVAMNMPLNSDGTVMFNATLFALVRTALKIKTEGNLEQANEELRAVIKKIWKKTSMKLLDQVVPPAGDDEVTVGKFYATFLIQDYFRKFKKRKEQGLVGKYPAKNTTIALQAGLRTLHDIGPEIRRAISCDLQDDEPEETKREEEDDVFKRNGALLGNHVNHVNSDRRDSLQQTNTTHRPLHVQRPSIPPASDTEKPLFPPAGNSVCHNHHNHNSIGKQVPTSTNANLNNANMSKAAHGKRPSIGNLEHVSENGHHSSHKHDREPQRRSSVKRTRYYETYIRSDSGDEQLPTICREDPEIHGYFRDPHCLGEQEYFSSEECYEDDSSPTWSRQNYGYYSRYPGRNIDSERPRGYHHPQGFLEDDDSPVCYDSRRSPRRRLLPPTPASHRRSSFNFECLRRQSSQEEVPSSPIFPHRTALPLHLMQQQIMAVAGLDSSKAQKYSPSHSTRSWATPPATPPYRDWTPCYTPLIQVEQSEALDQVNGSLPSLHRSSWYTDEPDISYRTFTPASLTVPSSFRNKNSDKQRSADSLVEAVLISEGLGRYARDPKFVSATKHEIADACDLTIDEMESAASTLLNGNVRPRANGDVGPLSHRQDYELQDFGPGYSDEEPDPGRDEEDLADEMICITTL

With `CC(C)OP(=O)(O)NC(=O)c1ccccc1`, the result was inactive.

As for `N#CC1=C(N)Oc2cc(O)ccc2C1c1ccc2c(c1)OCO2` (configuration not stated), the result was inactive.
